Laboratory results published in the supplement of paper PMC3334620.
Whole data set: some 33,000 sequences, median “E-score (-0.5 to 0.5)” near -0.017, cut for the highest 2% near 0.3. For the sample, the highest values were picked, then their nearest neighbours and some sequences at random.

Target: T1, Sut1 (UniProt P53032)
T1 sequence: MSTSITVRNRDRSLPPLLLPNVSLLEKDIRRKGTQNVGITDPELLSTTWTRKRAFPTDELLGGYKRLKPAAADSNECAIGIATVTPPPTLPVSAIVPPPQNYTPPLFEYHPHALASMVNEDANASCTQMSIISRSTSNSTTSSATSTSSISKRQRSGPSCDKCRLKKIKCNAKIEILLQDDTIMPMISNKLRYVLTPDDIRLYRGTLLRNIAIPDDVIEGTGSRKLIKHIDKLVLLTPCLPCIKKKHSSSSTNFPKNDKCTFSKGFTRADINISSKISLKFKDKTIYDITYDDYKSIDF
Assay: PBM E-score (8-mer binding enrichment) (E-score (-0.5 to 0.5)); higher = stronger / more preferred TF binding
Conditions: protein concentration: 200 nM; construct: GST-full length
Procedure: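 Universal 'all 10-mer' protein binding microarrays (Agilent AMADID 015681) probed with GST-tagged S. cerevisiae TFs (full-length or DBD) made by in vitro transcription/translation (PURExpress), about 100-200 nM. Bound TF was detected with fluorescent anti-GST. Each ungapped 8-mer (which stands for itself and its reverse complement) is scored by the PBM enrichment score (E-score), a modified Wilcoxon-Mann-Whitney statistic from -0.5 to +0.5, computed with the Universal PBM Analysis Suite. Scale: above 0.35 generally sequence-specific binding.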

In order of rising “PBM E-score” value:
1. GAGGCTAC  -0.349
2. GCCGAGCA  -0.305
3. CCTCCCGA  -0.289
4. CTAGCCTC  -0.268
5. ACAAGTCG  -0.264
6. CCAAGACC  -0.261
7. AGGTCGAG  -0.257
8. GTGCAGGA  -0.23
9. CACCGACC  -0.226
10. AGCCCGTG  -0.224
11. AGGATCGC  -0.214
12. CGTCTGTC  -0.213
13. CCCTCGCG  -0.204
14. GCTCCAGA  -0.199
15. AGGAGGAG  -0.183
16. CTAGCGCA  -0.174
17. GGCGTCGA  -0.167
18. CGCACACA  -0.161
19. ACTATGGG  -0.155
20. CGTCCGTC  -0.154
21. CTGCTTGA  -0.153
22. GAGGTGGA  -0.151
23. AAGGCTGG  -0.146
24. CTCAGCTA  -0.13
25. ACTTAGCC  -0.129
26. GCTCTGCC  -0.128
27. GGGAGTCA  -0.126
28. GCTCTACA  -0.121
29. ACAAGTCA  -0.118
30. CCCGAGGA  -0.118
31. CGCGCAAC  -0.114
32. GCCCGACA  -0.106
33. AGAGGCTC  -0.103
34. ACACCTCG  -0.103
35. GCGTACTA  -0.0972
36. ATCACGGG  -0.0946
37. CGTTGGCA  -0.0897
38. CTGTCCTA  -0.0818
39. CGAAGTCA  -0.081
40. AACCCGTA  -0.0786
41. GGCCGACA  -0.0715
42. GGGATGGA  -0.0689
43. TAGTGCGA  -0.0645
44. AATTCTGG  -0.0608
45. CTTCGCAA  -0.0605
46. CACCGAGA  -0.0582
47. AGGTGTGG  -0.0561
48. AGTACGGC  -0.0481
49. AGATTGCC  -0.043
50. CTCCTGAA  -0.0399
51. AGACTCAA  -0.0327
52. GAAGCGAC  -0.0313
53. CTGAACAC  -0.0309
54. GTGCTACA  -0.0297
55. ATACGAGA  -0.0254
56. ACGTACTA  -0.0235
57. TTAGCCAA  -0.0233
58. CTTCTCTC  -0.0216
59. ATTACGGC  -0.0212
60. CGAGCTCG  -0.0197
61. ACTACTCT  -0.0164
62. ATTACGGG  -0.0151
63. CAAGCGGC  -0.0127
64. CGAAAAGC  -0.0121
65. ATGAGACA  -0.0116
66. GCTGAAGA  -0.00656
67. CCAAACAC  -0.00595
68. TCGATCAA  -0.00575
69. AGTCCATG  -0.00201
70. AGAATCCA  0.00183
71. ATCCGACC  0.00218
72. GCCGATAA  0.00363
73. GGAGACAA  0.0139
74. AAGTGTCC  0.0158
75. ATCACGGC  0.0173
76. CTCTCACA  0.0236
77. GCATGCGA  0.0246
78. CAAAGTAC  0.0285
79. GCAGCACC  0.0294
80. ACGTATAG  0.0316
81. CCCCGACA  0.0397
82. CGACACTC  0.0434
83. AGGAGTCA  0.0481
84. GAAAGTCA  0.049
85. ACCGACAA  0.0505
86. ATCCGAGC  0.0537
87. CCACAAAA  0.0574
88. GCTTCTTA  0.0688
89. ATTTGCAG  0.0722
90. GTGCCGAA  0.0728
91. CGCCGAGA  0.0729
92. AGATGGTA  0.0768
93. ATCCGACA  0.0788
94. AATCCGTC  0.0795
95. CGTCCGTA  0.0823
96. AGTGATTA  0.0842
97. GGCCGAGA  0.0849
98. GACTGATA  0.0856
99. ATAAGTCG  0.0862
100. ATCTGCAG  0.0906
101. ATGACGTA  0.0909
102. GAGAATCA  0.0959
103. GTAATCGA  0.0961
104. GTGGATTA  0.0983
105. AATTATCC  0.1
106. GCCGAGGA  0.1
107. AAAAGTCT  0.102
108. CTAAGTCC  0.114
109. TACTTACA  0.115
110. CATTATAA  0.126
111. GAACCGAA  0.13
112. ATTATATG  0.134
113. ATTTCAGC  0.137
114. AAAAGTCA  0.15
115. CATTATAC  0.151
116. GATTATAA  0.154
117. GGTACGGA  0.155
118. GGAAGTCC  0.159
119. CCCCGAGC  0.163
120. CAGAGTCC  0.17
121. AATTATTG  0.173
122. CCCGACAA  0.173
123. ACGCGTCG  0.174
124. ACCGATAA  0.18
125. AAAGTGAA  0.191
126. GCGCCGGA  0.196
127. ATCCGAGA  0.198
128. AGGAGTCC  0.202
129. ACCGAGCA  0.205
130. CTTATATC  0.222
131. CCGCCGGA  0.223
132. GATTATTA  0.229
133. CATTATTC  0.231
134. CTTCACTA  0.252
135. GGTCCGTA  0.253
136. AATTATAG  0.257
137. CTTTATTA  0.261
138. ATTATATC  0.262
139. AACACTAT  0.266
140. ATTTATTA  0.269
141. CAAAGTCC  0.282
142. GTTATATA  0.286
143. CCGTACTA  0.297
144. GTTTATTA  0.302
145. AATTATTA  0.305
146. TCCGAGCA  0.307
147. AATTATAC  0.308
148. AATTATTC  0.317
149. ATAAGTCC  0.317
150. GAAAGTCC  0.326
151. CTTATATA  0.334
152. AATTATAA  0.335
153. ATTATATA  0.337
154. TCCGACAA  0.337
155. TCCGAGGA  0.34
156. ATTACGGA  0.353
157. GTCCGACA  0.366
158. ACAAGTCC  0.374
159. CCTCCGGA  0.374
160. AGTACGGA  0.374
161. CTCCGACA  0.375
162. CGAAGTCC  0.378
163. TCCGATAA  0.387
164. CTCCGACC  0.391
165. AAAAGTCC  0.394
166. ATCACGGA  0.402
167. AGTCCGTC  0.424
168. GTCCGAGA  0.428
169. AGTCCGTG  0.431
170. CTCCGAGC  0.437
171. GCTCCGGA  0.442
172. AGTCCGTA  0.445
173. CTCCGAGA  0.459
174. CGGAGTCA  0.474
175. CGGAGTCC  0.486
